Among the test systems are NCI-H23 lung; NCI-H226 lung; NCI-H322M lung; NCI-H460 lung; HOP-92 NSCLC; NCI-H522 lung; A549/ATCC NSCLC; 786-0 renal; COLO 205 colon; DU-145 prostate; K-562 leukemia; MALME-3M melanoma; MDA-MB-231 breast; RXF 393 renal; SF-268 CNS; SF-295 CNS; SF-539 CNS; UACC-257 melanoma; M14 melanoma.
Common to all, as to assay: NCI-60 one-dose screen, 48 h (100 = growth as untreated, 0 = no growth, -100 = all killed)
What all share (conditions): 10 µM unless noted

This is part of a sample that, as a whole, favours compounds with a hit. Of some 83,000 tested, about 20% had one in any assay.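 Treatment: one concentration, 48 hours, 96-well format. Scoring: percent growth, with anything below 10 considered active.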 Values without a mark were called inactive. The source made the active and inactive calls.

As for `COc1cc2ncnc(Oc3cccc(NC(=O)Nc4cc(C(C)(C)C(F)(F)F)on4)c3)c2cc1OC`, the growth in the test with NCI-H23 lung was 19.4%; in the test with NCI-H226 lung, 23.9%; in the test on NCI-H322M lung, 1.62% (active); in the test with NCI-H460 lung it was 34.3%; in the test on HOP-92 NSCLC, -3.15% (active); with NCI-H522 lung, 0.301% (active). For the same molecule, the growth is 33.4% with A549/ATCC NSCLC; 39.5% with 786-0 renal; 1.14% (active) in the test on COLO 205 colon; 31.4% with DU-145 prostate; 2.56% (active) with K-562 leukemia; 2.64% (active) in the test on MALME-3M melanoma. Moreover, the growth in the test on MDA-MB-231 breast is 10.7%; with RXF 393 renal it was 16.7%; in the test on SF-268 CNS, 26.9%; in the test on SF-295 CNS, 38.2%; in the test on SF-539 CNS, 33%; in the test on UACC-257 melanoma it was -10.4% (active). Also, in the test with M14 melanoma, the growth was -2.42% (active).
As for `C=CCC(=O)N[C@H](/C=C/C(=O)O)Cc1ccc(-c2cc(Cl)cc(Cl)c2)cc1`, the growth is 92.7% with NCI-H23 lung; 86.2% with NCI-H226 lung; 101% in the test with NCI-H322M lung; 99.6% with NCI-H460 lung; 96.4% with HOP-92 NSCLC; 70.7% in the test with NCI-H522 lung. Further, the growth in the test with A549/ATCC NSCLC is 76.9%; in the test with 786-0 renal it was 98.4%; in the test with COLO 205 colon, 95.7%; in the test on DU-145 prostate, 106%; with K-562 leukemia, 96.7%; in the test on MALME-3M melanoma, 99.9%. Moreover, the growth with MDA-MB-231 breast was 97.9%; with SF-268 CNS, 98.7%; with SF-295 CNS, 101%; in the test on SF-539 CNS, 94.6%; in the test with M14 melanoma it was 92.2%.
Turning to `COc1ccc2c(c1OC)C(=O)O[C@@H]2[C@H]1c2c(c(C#CC#Cc3ccc(F)c(F)c3)c3c(c2OC)OCO3)CCN1C`, the growth is 90.3% in the test on NCI-H23 lung; 95.1% in the test with NCI-H226 lung; 88.8% in the test with NCI-H322M lung; 103% with NCI-H460 lung; 82.3% in the test on HOP-92 NSCLC; 86.5% in the test with NCI-H522 lung. The growth is 67.8% in the test with A549/ATCC NSCLC; 93% with 786-0 renal; 84.7% in the test with COLO 205 colon; 103% in the test on DU-145 prostate; 87.1% with K-562 leukemia; 91% in the test on MALME-3M melanoma. Also, the growth in the test with MDA-MB-231 breast was 90.9%; in the test with SF-268 CNS it was 95.9%; in the test on SF-295 CNS it was 95.6%; in the test with SF-539 CNS it was 94.9%; in the test on M14 melanoma, 90.6%.
Take `COc1cc(-c2cc(-c3ccc(Nc4ccnc5cc(Cl)ccc45)cc3)nc(N3CCOCC3)n2)cc(OC)c1OC`: the growth in the test with NCI-H23 lung is 0.48% (active); in the test on NCI-H226 lung, 92.3%; in the test with NCI-H322M lung it was 28.9%; with NCI-H460 lung, -43.9% (active); in the test with HOP-92 NSCLC, 85.8%; with NCI-H522 lung, -23.7% (active). The growth with A549/ATCC NSCLC was -30.7% (active); in the test on 786-0 renal it was -65.5% (active); in the test on COLO 205 colon, 32.4%; in the test on DU-145 prostate, 4.95% (active); in the test on K-562 leukemia, 7.37% (active); in the test on MALME-3M melanoma it was -22.4% (active). For the same molecule, the growth in the test with MDA-MB-231 breast was -15.4% (active); with RXF 393 renal it was -8.41% (active); in the test on SF-268 CNS it was 11.2%; in the test on SF-295 CNS, 6.95% (active); in the test on SF-539 CNS it was 32.9%; in the test on M14 melanoma it was -22.2% (active).
Consider `CCCCN1CCCC[C@@H]1C(=O)N[C@H](C(=O)N(C)[C@H](CCc1nc(C(=O)N[C@@H](Cc2ccccc2)C[C@H](C)C(=O)OC)cs1)C(C)C)C(C)C`, for which the growth was 59.7% in the test with NCI-H23 lung; 80.6% in the test on NCI-H226 lung; 75.6% in the test on NCI-H322M lung; 94.6% in the test on NCI-H460 lung; 18.8% in the test with HOP-92 NSCLC; 49.6% in the test on NCI-H522 lung. Also, the growth was 81.8% in the test with A549/ATCC NSCLC; 77.4% in the test with 786-0 renal; 63.5% in the test on COLO 205 colon; 92.9% in the test with DU-145 prostate; 22.9% with K-562 leukemia; 45.1% in the test on MALME-3M melanoma. For the same molecule, the growth was 71.5% in the test on MDA-MB-231 breast; 84.3% in the test on SF-268 CNS; 49.4% in the test on SF-295 CNS; 82.8% in the test on SF-539 CNS; 49.9% in the test with M14 melanoma.
Regarding `Cc1cn(-c2cc(NC(=O)c3ccc(C)c(Nc4nccc(-c5cccnc5)n4)c3)cc(C(F)(F)F)c2)cn1`, the growth with NCI-H23 lung was 49.2%; with NCI-H226 lung it was 67.1%; in the test on NCI-H322M lung it was 69.3%; with NCI-H460 lung, 63.7%; in the test with HOP-92 NSCLC, 70.7%; with NCI-H522 lung it was 41.5%. Also, the growth in the test on A549/ATCC NSCLC was 45.5%; in the test with 786-0 renal, 71.4%; in the test on COLO 205 colon it was 19.8%; in the test on DU-145 prostate, 46%; with K-562 leukemia, -11.1% (active); in the test on MALME-3M melanoma, -15% (active). The growth in the test with MDA-MB-231 breast was 40%; in the test on RXF 393 renal, -4.7% (active); in the test with SF-268 CNS, 55.8%; in the test with SF-295 CNS, 42.9%; in the test with SF-539 CNS it was 82.4%; with UACC-257 melanoma, 34.5%. In addition, the growth with M14 melanoma is 8.64% (active).
`CC(C)(C)c1ccc(Cn2cc(CSc3nc4ccccc4s3)nn2)cc1`: the growth is 90.4% with NCI-H23 lung; 83% with NCI-H226 lung; 86.2% with NCI-H322M lung; 103% in the test with NCI-H460 lung; 80.6% in the test with HOP-92 NSCLC; 84.4% with NCI-H522 lung. For the same molecule, the growth with A549/ATCC NSCLC was 83.5%; in the test on 786-0 renal, 96.2%; in the test on COLO 205 colon, 102%; with DU-145 prostate it was 115%; in the test on K-562 leukemia it was 95.6%; in the test on MALME-3M melanoma, 94%. The growth in the test on MDA-MB-231 breast was 86.2%; in the test on RXF 393 renal it was 103%; with SF-268 CNS, 95.3%; in the test on SF-295 CNS, 91%; with SF-539 CNS, 101%; in the test on UACC-257 melanoma, 97.3%. In addition, the growth in the test on M14 melanoma is 97%.
`Nc1nc(N)c2cc(CNc3ccc(C(=O)NC(CC(=O)O)C(=O)O)cc3)ccc2n1` (stereo unspecified): the growth in the test on NCI-H23 lung is 17.7%; in the test with NCI-H226 lung, 23.2%; with NCI-H322M lung, 66.7%; with NCI-H460 lung, 11.5%; with HOP-92 NSCLC it was 48.5%; in the test on NCI-H522 lung, 34.3%. Besides, the growth in the test on A549/ATCC NSCLC was -32.8% (active); in the test with 786-0 renal, 15.8%; with COLO 205 colon, 51.9%; with DU-145 prostate it was 26.7%; in the test with MALME-3M melanoma, 81.3%; in the test with MDA-MB-231 breast, 95.8%. Moreover, the growth in the test with SF-268 CNS is 29.7%; in the test with SF-295 CNS it was 28.5%; in the test on SF-539 CNS it was 15.6%; in the test on M14 melanoma it was 16.7%.
On to `C[C@@H]1COC(Nc2ccc3ncnc(Nc4ccc(OCc5nccs5)c(Cl)c4)c3c2)=N1`, for which the growth was 46.8% in the test with NCI-H23 lung; 17.1% in the test with NCI-H226 lung; 20.1% with NCI-H322M lung; 57.9% in the test with NCI-H460 lung; 10.3% in the test on HOP-92 NSCLC; 2.8% (active) in the test on NCI-H522 lung. In addition, the growth with A549/ATCC NSCLC is 40.3%; with 786-0 renal, 50%; with COLO 205 colon, -9.99% (active); with DU-145 prostate, 36.1%; in the test with K-562 leukemia it was 22.6%; with MALME-3M melanoma, 38%. Further, the growth was 42.8% in the test on MDA-MB-231 breast; 49.1% in the test on RXF 393 renal; 46.5% in the test with SF-268 CNS; 18.9% in the test on SF-295 CNS; 65.5% in the test on SF-539 CNS; 48.3% in the test on UACC-257 melanoma. Besides, the growth with M14 melanoma is 19.5%.

For the origin of these results see PubChem BioAssay (NCI).
